Reference: the supplement of paper PMC9337992
± gives the standard deviation of the averaged measurements.

These compounds were tested on MDAMB231 (assay: cell proliferation (confluence) relative to DMSO control; higher = less growth inhibition). Conditions: 5 uM; 6 d.
Protocol: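 Epigenetic chemical probe screen: 15 TNBC cell lines, 500 cells per well in 384-well plates, treated with 5 uM of each of 36 SGC probes for 6 d. Confluency was imaged by IncuCyte ZOOM and normalised to DMSO control wells. Four replicate wells per compound.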

| Compound | cell proliferation |
| --- | --- |
| O=C(O)CNC(=O)c1c(O)c2ccccc2n(Cc2ccccc2)c1=O | 97.33 ± 0.35% |
| c1ccc([C@@H]2C[C@H]2NC2CCNCC2)cc1 | 98.48 ± 0.8% |
| COc1cc(C(=O)N2CC[C@@H](O)[C@@H](N)C2)cc2nc(-c3cc4ccccc4n3CC3CC3)n(C)c12 | 88.8 ± 9.1% |
